High-throughput results: PubChem BioAssay, several laboratories
AHR activator: activates the human aryl hydrocarbon receptor | AHR-responsive luciferase reporter cells, luminescence | activation, % at 5 µM | P35869 | 320,000 tested, 2.5% active; in the data active means activation above about 47%;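 further: 0% = vehicle wells and 100% = reference agonist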
A3A deaminase: inhibitors of human APOBEC3A DNA deaminase. P31941. recombinant A3A, FAM/TAMRA ssDNA deamination fluorescence. inhibition, % at 20 µM. 330,000 tested, 0.41% active. AID 493011;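 active means at least 40% inhibition at 20 µM here, with at most 30% in a related deaminase screen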;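 further: plate controls were A3A with DMSO for no effect and wells lacking A3A enzyme for full effect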
Target sequence (P31941 whole entry, looked up): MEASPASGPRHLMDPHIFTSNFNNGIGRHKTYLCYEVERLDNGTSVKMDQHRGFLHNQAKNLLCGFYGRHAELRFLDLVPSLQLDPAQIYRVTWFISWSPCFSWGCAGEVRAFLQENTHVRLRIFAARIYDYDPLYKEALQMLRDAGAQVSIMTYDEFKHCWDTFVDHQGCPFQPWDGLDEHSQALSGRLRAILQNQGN
NTR1 ag: NTR1 (human) agonism; activation, % at 20 µM; NTR1-U2OS beta-arrestin-GFP spot imaging, agonist mode; 330,000 tested, 0.17% active; P30989;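 active means activation at or above 40% of the spot to cytoplasm intensity ratio, with at least 20 cells analyzed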;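 further: 0% = DMSO without peptide and 100% = 100 nM NTR1 peptide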
APOBEC3G inh: blocks human APOBEC3G single-stranded DNA deamination. inhibition, % at 20 µM. 330,000 tested, 0.28% active. Q9HC16. recombinant A3G, ssDNA deamination FAM/TAMRA fluorescence;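 active means inhibition of at least 40% at 20 µM, with no more than 30% in the related APOBEC3A deaminase screen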;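 further: plate controls were DMSO wells with A3G for no effect and wells lacking A3G enzyme for full effect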
* marks the source's active call; other numbers are inactive results; . = no result shown. Hits are enriched below; roughly 3.2% of the tested compounds scored in any of these assays.

SMILES	AHR activator	A3A deaminase	NTR1 ag	APOBEC3G inh
Cc1nc2ccccc2n1CC(O)COCC1CC=CCC1 (stereo not drawn)	-7	-3	1	16
Cc1cc2nccc(-c3ccc(OCCCF)cc3)n2n1	16	-3	0	-8
COc1ccc(NC(=O)C/C(C)=N/NC(=O)c2ccccn2)c(OC)c1	5	2	-1	-1
Cc1ccc(C)c(Nc2nc(-c3ccncc3)nc3ccccc23)c1	68*	-2	5	-9
CCc1nnc(NC(=O)/C=C/c2cccs2)s1	52*	6	0	-7
Brc1ccc(-c2cnc(-c3cccs3)o2)cc1	66*	-5	8	-7
O=C(NNC(=S)Nc1ccccc1C(F)(F)F)C1CC1	8	10	-1	-2
COc1ccccc1N1CCN(C2CCCCC2NS(=O)(=O)c2ccccc2)CC1 (stereo not drawn)	2	-2	0	0
Cc1cc2c(cc1C)C(c1ccsc1)CC(=O)N2 (stereo not drawn)	12	3	2	-5
COc1ccc(Br)cc1CNC(=O)c1ccc2c(c1)N(C)CCS2	49*	1	-2	-5
COc1cc(NC(=O)c2ccc3c(c2)OCO3)c2ncccc2c1	66*	-8	0	-5
CN(C)c1ccc(N2C(=O)CSC2=S)cc1	52*	10	0	5
Cc1ccccc1NC(=O)c1ccc(F)c(S(=O)(=O)NCC2CCCO2)c1 (stereo not drawn)	3	-6	0	-1
COc1ccccc1/C=C/C=N/n1c(-c2ccc(F)cc2)n[nH]c1=S	20	-5	8	0
Fc1ccc(-n2nnc(-c3ccnc4ccccc34)n2)cc1	54*	0	-1	-3
Cc1ccc(Nc2nc(=O)c3cccnc3s2)cc1	69*	-2	1	1
N#C/C(=C\c1c(N2CCOCC2)nc2ccccn2c1=O)C(=O)NC1CCS(=O)(=O)C1 (stereo not drawn)	0	-1	-1	-3
Cc1cccc(N/N=C/c2ccccc2O)c1	65*	2	8	-2
COc1ccc2oc(C(=O)Nc3ccc(C)cn3)c(C)c2c1	75*	2	0	-2
COCCn1c(SCC(=O)Nc2ccccc2F)nc2c([nH]c3ccccc32)c1=O	61*	-2	1	-5
N#CC1C(C#N)N2CCCN2C1c1ccc(Cl)cc1 (stereo not drawn)	48*	-5	2	-4
CCN1CCn2c3c(c4cccc(C)c42)CCCC31 (stereo not drawn)	61*	2	0	-4
CCCc1cc(-c2[nH]ncc2-c2ccc(C(=O)OCC)o2)c(O)cc1O	4	-3	16	-3
COc1ccc(NC(=O)C(=O)NCCC2CCCCN2S(=O)(=O)c2ccccc2)cc1 (stereo not drawn)	1	-1	5	-7
COc1ccc(CCNC(=O)C2CCCN(c3ncccn3)C2)cc1 (stereo not drawn)	4	-1	-1	-6
SMILES	AHR activator	A3A deaminase	NTR1 ag	APOBEC3G inh
CC(=O)c1ccc(N2CCN(S(=O)(=O)c3ccc4ccccc4c3)CC2)cc1	-1	-2	-2	-11
CC(C)CCn1cnc2c([nH]c3cccc(Cl)c32)c1=O	60*	2	0	-7
CCc1ccc2oc(-c3cc(N)ccc3O)nc2c1	74*	-2	2	-5
CC(C)(C)C(=O)O/N=C(\N)Cc1ccc(-c2csnn2)cc1	17	2	1	-5
COc1cc(C(=O)NCC(c2cccs2)N2CCOCC2)c([N+](=O)[O-])cc1OC (stereo not drawn)	0	-3	0	-9
Cc1ccc(CCNS(=O)(=O)c2cc(Br)cnc2N)cc1	-1	-4	2	-3
Clc1ccc(-c2n[nH]c3c2CCCC3)cc1	56*	-1	1	-3
O=C(NC(=S)Nc1ccccc1N1CCOCC1)c1ccc(Br)cc1	55*	0	5	-6
C=CCNC1=C(Cl)C(=O)c2ccccc2C1=O	52*	-1	1	-8
O=C(Nc1ccc(Cl)c(Cl)c1)Nc1nccs1	59*	-7	17	-7
O=C(NNC(=O)c1ccccc1OCc1ccccc1)c1ccccc1O	.	-4	0	-7
Cc1cc(C)n(-c2nc(C)nc3c2cnn3-c2ccccc2)n1	49*	-6	4	-3
CCOc1ccc(OCC)c(NC(=O)CN(c2ccc(OC)cc2)S(=O)(=O)c2c(C)noc2C)c1	58*	1	4	-2
CC1(c2cc(F)ccc2F)NC(=O)N(CC(=O)Nc2cccc(S(=O)(=O)N3CCCC3)c2)C1=O (stereo not drawn)	0	-5	1	-7
CCOC(=O)C1=C(COC(=O)c2ccc(Cl)cc2[N+](=O)[O-])NC(=O)NC1C (stereo not drawn)	-3	1	0	-5
COc1ccc(OC)c(CNC(=O)CCCc2cn(C)c3ccccc23)c1	71*	-2	-1	-5
O=C1C(Oc2ccccc2)C(c2ccc3c(c2)OCO3)N1CCc1ccc(F)cc1 (stereo not drawn)	71*	-2	6	-11
